# Bioassay records from PubChem.
# Compounds with a hit are over-represented: about 2.3% of the library has one in this group of screens.
# GRP78 ERSR act = qHTS for Inducers of the Endoplasmic Reticulum Stress Response (ERSR) in Human Glioma: qHTS | U87-MG GRP78 promoter luciferase reporter, 16 h | Potency, µM, without a hit: top-dose activation, usual class: activators | 0.02% of 420,000 active; also: potency is read from the fitted curve at half-maximal effect; series mostly up to about 76 µM; % of control where 0% means no effect; nearly all actives have a fitted effect of over 35% in size
#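 Stably transfected U87-MG human glioma cells carrying a GRP78-based luminescent sensor were seeded at 1000 cells/well, pin-dosed with compounds and incubated 16 h. Luciferase reagent was then added, and end-point luminescence was read after 10 min at room temperature.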
# Nrf2 inh = Nrf2 qHTS screen for inhibitors. 2.1% of 360,000 active. Potency, µM (doses to about 46 µM), inactives show at the highest dose activity change, negative = inhibition, hits mostly inhibitors. AID 504444, 2011. A549 ARE-Fluc reporter, luciferase luminescence, 18-24 h; also: potency is read from the fitted curve at half-maximal effect; % is scaled to controls: 0 for no effect and ±100 for the full control effect; nearly all actives have a fitted effect of over 60% in size
#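 Quantitative HTS in A549 cells stably bearing an antioxidant response element-firefly luciferase construct. Inhibition of Nrf2-driven transcription was scored by luminescence after 18-24 h of compound exposure at 37 °C.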
# A549 tox = Nrf2 qHTS screen for inhibitors: counterscreen for cytotoxicity | AID 504648, 2011 | Potency, µM (highest dose often 46 µM), for inactives: at the highest dose activity change, negative = cytotoxicity, hits mostly inhibitors | A549 ARE-Fluc cells, CellTiter-Fluor viability, 18-24 h | 0.16% of 390,000 active; also: potency is read from the fitted curve at half-maximal effect; % is scaled to controls: 0 for no effect and ±100 for the full control effect
#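 A549 ARE-Fluc cells in 5% FBS OPTI-MEM, 5000 cells/well, rested 2 h then exposed to compounds in concentration-response for 18-24 h at 37 °C. Viability by CellTiter-Fluor fluorescence (Ex 405/Em 525) after 30 min; luciferase luminescence (BugLite, 15 min, RT) read afterwards.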
# Mito fusion act = qHTS Assay for Small Molecule Inhibitors of Mitochondrial Division or Activators of Mitochondrial Fusion. S. cerevisiae fusion-defective mutant growth rescue, CellTiterGlo 48 h. Potency, µM (titrated, usually from 46.1 µM), inactives show top-dose growth rescue (activation), usual class: activators. 0.23% of 320,000 active. AID 485298, 2010; also: potency is read from the fitted curve at half-maximal effect; % of control where 0% means no effect; nearly all actives have a fitted effect of over 45% in size
#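 Temperature-sensitive fusion-defective S. cerevisiae (e.g. fzo1-1, mgm1-5) were grown with compound in YPEG medium (3% ethanol, 3% glycerol) for 48 hours at 37C. Growth rescue was measured as viability by CellTiterGlo luminescence after 10 minutes at ambient.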
# Nrf2 ARE act = qHTS of Nrf2 Activators; AREc32 ARE-luciferase reporter (MCF7-derived line), luminescence, 24 h; Potency, µM (doses to about 46.1 µM), for the others: at the highest dose activation, actives largely listed as activators; 0.31% of 410,000 active; also: potency is read from the fitted curve at half-maximal effect; % of control where 0% means no effect; nearly all actives have a fitted effect of over 65% in size
#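 ARE-driven firefly luciferase activity in AREc32 cells measured after a 24 hr compound exposure at 37 deg C, using Steady-Glo reagent and a 30 min room-temperature hold.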
# miR-21 reporter = qHTS Assay for Modulators of miRNAs and/orActivators of miR-21 | 340,000 tested, under 10 active | Potency, µM (top dose mostly 38.3 µM), for the others: top-dose activity change, positive = activation, hits mostly activators | HeLa miR-21 FLuc reporter, luciferase, 48 h;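 also: % of control where 0% means no effect; miR-21 action dims this reporter so a rising signal means less miR-21 action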
#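 HeLa cells stably expressing CMV-driven firefly luciferase with a downstream miR-21 binding sequence, endogenously expressing miR-21, were treated with titrations (up to about 40uM final) for 48 hours at 37 degree Celsius. Luciferase luminescence was read after lysis.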
# Numbers without * were called inactive; ? = inconclusive; nt = no result given; [ ] = another dose, or the depositor's remark. Calls follow the shape of the dose curve; as a rule, active = well fitted curve in the direction sought with a large enough effect; inconclusive = small, poorly fitted or top-dose-only effect, or another doubt; inactive = no such curve, though single readings can be large; an effect the other way counts as inactive or inconclusive.
SMILES,GRP78 ERSR act,Nrf2 inh,A549 tox,Mito fusion act,Nrf2 ARE act,miR-21 reporter
CN(Cc1cc(Cl)cc(Cl)c1)CC(C(=O)c1ccccc1)c1ccccc1 (stereo not drawn),-6.1%,-7.7%,10.9%,nt,11.2µM*,nt
Cc1csc2ncnc(N3CCN(C(=O)Nc4ccc(OC(F)(F)F)cc4)CC3)c12,0.0%,23.1µM*,?,-13.3%,3.7%,23.1%
C=C1C(=O)C23C(O)C1CCC2C12CCCC(C)(COC(C)=O)C1C(O)C3(O)OC2 (stereo not drawn),-13.6%,9.2µM*,18.4µM*,nt,-3.5%,nt
C=CCC[C@H](Cc1ccc(F)cc1)C(=O)OC[C@@H](C)NC(=O)[C@@H](CC=C)CC(=O)N[C@@H](CO)Cc1ccccc1,-2.3%,-9.1%,-1.9%,nt,5.4%,nt
O=C(c1cccc(C(=O)N(c2ccccn2)C2CCCCC2)c1)N(c1ccccn1)C1CCCCC1,0.4%,16.4µM*,-15.2%,-2.8%,6.2%,0.1%
COc1ccc(Br)cc1CN(C)CC(=O)Nc1c(Cl)ccc(C)c1Cl,-6.8%,18.4µM*,?,?,3.2%,-10.1%
CC(=O)Nc1ccc(Oc2sc(C(=O)c3ccccc3)c(N)c2C#N)cc1,-4.4%,nt,?,0.7%,8.91µM*,26.7%
O=C(Nc1cc2c(oc1=O)CCCC2=O)c1cccc(Cl)c1,-0.5%,16.1%,7.4%,-2.1%,11.2µM*,-21.6%
Cn1c(CN2CCCCC2)nc2cc(NC(=O)c3ccc(Cl)cc3)ccc21,-3.7%,5.8µM*,-4.7%,-3.4%,-0.1%,18.9%
CC(C)(C)OC(=O)N1CCC[C@H]1C(=O)N/N=C/c1cccc2cccnc12,-3.6%,?,1.2%,-2.2%,-0.1%,-1.8%
CC(C)CNc1nnnc2c1sc1nc(N3CCOCC3)c3c(c12)CC(C)(C)SC3,-2.0%,13µM*,-16.6%,4.3%,0.2%,-3.5%
COc1ccc([C@H]2CC(=O)C=C(c3cccc(Cl)c3)C2)cc1,-1.7%,?,10.5%,?,2.5%,nt
CCN1/C(=C/c2ccc3cc(C)ccc3[n+]2CC)Sc2cc(C)ccc21,-11.1%,4.61µM*,?,-5.7%,-3.0%,14.6%
CCOc1cc(C2NC(=O)c3c(sc4c3CCN(C)C4)N2)ccc1OC(=O)c1ccccc1Cl (stereo not drawn),-4.4%,8.2µM*,-6.8%,nt,-2.1%,-7.6%
C(=N\n1cnc2ccccc21)/c1cccnc1,5.7%,14.4%,11.6%,-2.2%,2.3%,-38.1%
Cc1cc(C)c2nc(C(F)(F)F)c(C#N)c(N)c2c1,-9.9%,?,-20.2%,-7.3%,-0.4%,0.7%
CCc1c(C)[nH]n(-c2nc(-c3ccccc3)cs2)c1=O,1.3%,?,3.9%,-1.2%,3.7%,-17.6%
COc1ccccc1NC(=O)N(Cc1ccco1)Cc1cc2cc(C)cc(C)c2[nH]c1=O,-6.0%,23.1µM*,?,?,0.4%,5.3%
C/C(=N\NC(=O)c1cc(-c2cccnc2)nc2ccccc12)c1ccc(O)cc1O,-4.0%,14.6µM*,?,4.1%,0.1%,22.4%
O=S(=O)(c1ccc2c(c1)OCCO2)N1CCC(c2nc3ccccc3[nH]2)CC1,-2.3%,nt,-8.2%,-1.4%,0.0%,7.9%
FC(F)(F)c1cccc(N2CCN(C(=S)NC3CCCCC3)CC2)c1,-2.1%,16.4µM*,-16.2%,-12.3%,-0.1%[9.22 µM],5.5%
COCCCNC(=O)c1ccc([N+](=O)[O-])cc1,-2.0%,17.5%,-1.3%,1.3%,0.0%,2.2%
CCOc1ccc2nc(N3CCC(C(=O)N4CCN(c5ncccn5)CC4)CC3)sc2c1,1.8%,-19.4%,-6.0%,-37.6%,0.9%,-27.8%
Cc1ccc(C(C(=O)NCC2CCCO2)N(Cc2ccccc2)C(=O)c2ccc(-c3ccccc3)[nH]2)o1 (stereo not drawn),-3.5%,?,?,?,0.2%,18.7%
Cc1nn(CCCC(=O)Nc2cccc(F)c2)c(=O)c2c1sc1ccccc12,-4.0%,2.59µM*,-12.9%,nt,-1.3%,-48.5%
Oc1ccc(CNc2ccccc2)c2cccnc12,-3.1%,5.17µM*,-13.5%,0.8%,7.7%,28.9%
Cc1ccnc(NC(=S)N2CCN(c3cccc(C(F)(F)F)c3)CC2)c1,16.1%,23.1µM*,?,-43.6%,12.4%,19.2%
